APEX1 inh: blocks human APE1 abasic DNA cleavage; AID 2517; recombinant APE1, TAMRA/BHQ-2 abasic DNA cleavage fluorescence; P27695; Potency, µM (series often up to 65.8 µM), most hits filed as inhibitors; 350,000 compounds, 0.35% hits; further: nearly all actives have a fitted effect of over 55% in size
Target sequence (P27695 whole entry, looked up): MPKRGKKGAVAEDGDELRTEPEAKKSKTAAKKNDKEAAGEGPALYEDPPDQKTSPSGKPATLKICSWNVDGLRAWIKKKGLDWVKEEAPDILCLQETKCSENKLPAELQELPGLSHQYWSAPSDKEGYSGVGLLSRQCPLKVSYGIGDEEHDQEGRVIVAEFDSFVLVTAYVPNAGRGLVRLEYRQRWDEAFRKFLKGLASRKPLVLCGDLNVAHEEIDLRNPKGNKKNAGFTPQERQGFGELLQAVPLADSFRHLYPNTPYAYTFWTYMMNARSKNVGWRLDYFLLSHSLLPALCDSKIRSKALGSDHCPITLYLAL
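APE1 at 0.75 nM final was preincubated with compound 15 min at room temperature, then 50 nM double-stranded THF abasic-site substrate (5'-TAMRA/3'-BHQ-2) was added. Fluorescence (ex 525/em 598 nm) was read kinetically; third-minus-first read gave activity.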
PGK inhibitor: blocks T. brucei phosphoglycerate kinase. PGK/GAPDH coupled, Kinase-Glo luminescence, 60 min. 380,000 compounds, 0.043% hits. AID 602233. Potency, µM (highest dose often 57.5 µM), usual class: inhibitors; further: nearly all actives have a fitted effect of over 60% in size
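Luminescent ATP detection (Kinase-Glo Plus) follows a 60-minute room-temperature incubation, with wells lacking PGK as controls. Buffer: 100 mM TEA (pH 7.6), 5 mM MgCl2, 0.01% Tween-20. Coupling enzyme GAPDH (100 nM final) supplies unstable 1,3-BPG in-well.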
RECQ1 inh-1: inhibitors of human RECQ1 DNA helicase; RECQ1 DNA unwinding, red fluorescence kinetic read; 240,000 compounds, 0.54% hits; Potency, µM (top dose mostly 57.3 µM), most hits filed as inhibitors; P46063; further: nearly all actives have a fitted effect of over 30% in size
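RECQ1T1 50 nM; forked duplex (20 bp + 30-nt ss tails) 200 nM, ATP 2 mM final; pH 8.0, 2 mM MgCl2, 2.5 ug/ml poly(dI-dC); 15 min compound preincubation; discontinuous kinetic read over 2 h at RT.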
BLM helicase inh: inhibitors of human Bloom syndrome helicase BLM; AID 2528; 350,000 compounds, 0.2% hits; Potency, µM (series often up to 56.1 µM), hits mostly inhibitors; recombinant BLM DNA unwinding, fluorescence dequenching; further: nearly all actives have a fitted effect of over 35% in size
FEN1 inhibitor: inhibitors of human flap endonuclease 1; P39748; Recombinant FEN1 flap cleavage, fluorescence, 15 min; Potency, µM (doses to about 114 µM), hits mostly inhibitors; 390,000 compounds, 0.35% hits; AID 588795; further: nearly all actives have a fitted effect of over 65% in size
Target sequence (P39748 whole entry, looked up): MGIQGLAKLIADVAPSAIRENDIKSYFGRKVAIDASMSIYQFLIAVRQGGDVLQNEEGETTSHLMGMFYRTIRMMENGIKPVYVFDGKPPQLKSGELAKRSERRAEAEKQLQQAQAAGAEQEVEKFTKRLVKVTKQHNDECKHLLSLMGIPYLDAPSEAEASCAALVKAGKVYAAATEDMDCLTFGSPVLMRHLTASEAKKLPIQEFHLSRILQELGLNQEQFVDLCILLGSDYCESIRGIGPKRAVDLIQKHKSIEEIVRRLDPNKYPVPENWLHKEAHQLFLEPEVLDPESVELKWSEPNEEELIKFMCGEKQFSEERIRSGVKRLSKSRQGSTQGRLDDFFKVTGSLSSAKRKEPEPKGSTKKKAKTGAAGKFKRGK
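Potency values derive from four-parameter Hill fits of normalized qHTS data. The reaction used 10 nM FEN1 preincubated 15 min at room temperature with compound, then 50 nM DNA substrate, read at 0 and 15 min.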
GLS inh: blocks human kidney-isoform glutaminase activity | O94925 | GLS enzymatic activity, qHTS titration | AID 624170 | Potency, µM (series often up to 45.5 µM), hits mostly inhibitors | 410,000 compounds, 0.21% hits
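Read-out is an Amplex red fluorescence increase coupled through glutamate oxidase and HRP, measured before and after 30 min room-temperature incubation. hKGA is in 45 mM KH2PO4 (pH 8.2) with 0.02% Tween-20; glutamine added as 1mM solution.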
RECQ1 conf: confirmation of human RECQ1 helicase inhibitors; shares compounds with RECQ1 inh-1; RECQ1 helicase DNA unwinding, fluorescence; Potency, µM (doses to about 229 µM), actives largely listed as inhibitors; 610 compounds, 28% hits; AID 2708; further: nearly all actives have a fitted effect of over 45% in size
RECQ1 ADP FP: counter-screen for RECQ1 inhibitors: ADP displacement. ADP fluorescence polarization displacement counterscreen. Potency, µM (top dose mostly 228 µM), most hits filed as inhibitors. shares compounds with RECQ1 inh-1. AID 2711. 530 compounds, 27% hits; further: nearly all actives have a fitted effect of over 45% in size
RECQ1 inh-2: confirmation of human RECQ1 helicase inhibitors. Potency, µM (top dose mostly 119 µM), most hits filed as inhibitors. recombinant RECQ1 DNA unwinding, red fluorescence. 1,100 compounds, 15% hits. AID 504841. shares compounds with RECQ1 inh-1; further: nearly all actives have a fitted effect of over 50% in size
A number is an active result; . = inactive; ? = inconclusive; / = not tested or not shown; [ ] = dose if it differs, or a comment. The list is not random: actives were taken first. Their share in the collection is about 0.86%. The call rests on the fitted dose curve; in most records, active means well fitted curve in the direction sought with a large enough effect; inconclusive means small, poorly fitted or top-dose-only effect, or another doubt; inactive means no such curve, though single readings can be large; an effect the other way counts as inactive or inconclusive.

SMILES	APEX1 inh	PGK inhibitor	RECQ1 inh-1	BLM helicase inh	FEN1 inhibitor	GLS inh	RECQ1 conf	RECQ1 ADP FP	RECQ1 inh-2
OC[C@@H](O)C(O)[C@H](O)CO	.	/	/	/	/	/	/	/	/
N/C(=N\OC(=O)c1cccs1)c1cccc([N+](=O)[O-])c1	.	.	45µM	.	.	.	/	/	.
COc1ccc2nc(N3C(=O)CNC3=S)sc2c1	.	.	.	.	.	.	/	/	/
CCC(C)NC(=O)c1ccccc1NC(=O)c1ccc(CSc2ccc(C)cc2)cc1 (stereo unspecified)	.	.	5µM	.	.	.	.	.	.
O=C(O)CCCCCn1c(SCc2cc(=O)n3cc(Cl)ccc3n2)nc2ccsc2c1=O	.	.	.	.	.	.	?	?	/
O=C(CSc1nc(-c2ccccc2)[nH]c1-c1ccc(F)cc1)NC1CCCC1	/	.	/	.	.	.	/	/	/
C1=CC2c3ccccc3NC(c3ccncc3)C2C1 (stereo unspecified)	?	.	.	.	.	.	/	/	/
CCOc1ccc(NC(=O)Cn2cc(C(=O)c3ccccc3)c(=O)c3cc(OC)ccc32)cc1	/	.	/	.	.	.	/	/	/
CC1CCCC(C(=O)O)N1C(=O)CCSSCCC(=O)N1C(C)CCCC1C(=O)O (stereo unspecified)	.	.	.	.	.	.	.	.	/
CNc1ccc(/C=C/c2ccccc2)cc1	/	/	/	/	.	/	/	/	/
Cc1ccc(-c2csc3ncnc(Sc4nnnn4-c4ccccc4)c23)cc1	/	/	/	/	.	/	/	/	/
Cc1ccc(S(=O)(=O)N2CCCCC2)cc1NC(=O)Cn1ccc(C(F)(F)F)n1	.	.	40µM	.	.	.	/	/	.
CCS(=O)(=O)c1ccc(N=Nc2ccc(O)c3ncccc23)c(OC)c1	.	.	.	.	.	.	/	/	/
COc1ccc(S(=O)(=O)N2CN(Cc3ccco3)c3nc4ccccc4nc32)cc1	.	.	35µM	.	.	.	/	/	?
N#C/C=C(/N)c1ccc(Br)cc1	.	.	?	.	.	.	/	/	.
CC(=O)c1ccc2c(c1)C1C=CCC1C(c1ccncc1)N2 (stereo unspecified)	?	.	?	.	.	.	/	/	.
O=C1NC(=O)/C(=C/c2cccc3ccccc23)S1	.	.	/	.	.	.	/	/	/
COc1cccc(/C=C/c2nc3ccccc3nc2/C=C/c2cccc(OC)c2OC)c1OC	/	/	/	/	.	/	/	/	/
CO/N=C\c1ccc(C(=O)N2[C@H](c3ccc(C)cc3)[C@@H](C)CC[C@H]2C(=O)OC)cc1	.[12.4 µM]	/	.[11.5 µM]	.[12.4 µM]	/	/	/	/	/
CCCCCCCCCCCCCCCCCC(=O)[O][Al]	/	/	/	/	/	.	/	/	/
CC(=O)N1CCc2cc(CNS(=O)(=O)c3ccc(Cl)s3)ccc21	/	.	/	.	.	.	/	/	/
O=C(O)c1c2c(nc3ccc(S(=O)(=O)N4CCC(C(=O)N5CCCCC5)CC4)cc13)CCCC2	.	.	?	.	.	.	/	/	.
Cc1cc2cc(C(c3nnnn3Cc3ccco3)N3CCc4ccccc43)c(=O)[nH]c2cc1C (stereo unspecified)	?	.	?	.	.	.	/	/	.
N=C1SC(c2ccccc2)C(=O)N1c1ncc(Cc2ccccc2Cl)s1 (stereo unspecified)	.	.	25µM	.	.	.	/	/	?
S=c1[nH]nc(-c2cc(-c3ccco3)[nH]n2)n1-c1ccccc1Cl	14µM	.	7.9µM	.	?	?	.	?	/
SMILES	APEX1 inh	PGK inhibitor	RECQ1 inh-1	BLM helicase inh	FEN1 inhibitor	GLS inh	RECQ1 conf	RECQ1 ADP FP	RECQ1 inh-2
CCOC(=O)Cc1csc(SCC(=O)Nc2sc3c(c2C(N)=O)CCC3)n1	?	.	?	.	56µM	.	/	/	?
O=C(O)CSc1nnc(COc2ccc([N+](=O)[O-])cc2)n1-c1ccccc1	.	.	.	.	.	.	/	/	/
COCCn1c(=NC(=O)c2ccc(S(=O)(=O)N3CCc4ccccc4C3)cc2)sc2cc(OC)ccc21	.	.	.	.	.	.	.	.	/
COCC1=C(C(=O)OC(C)OC(=O)OC(C)C)N2C(=O)C(NC(=O)/C(=N/OC)c3csc(N)n3)[C@H]2SC1 (stereo partly specified)	/	/	/	/	/	.	/	/	/
CC(C)(Oc1ccc(Cl)cc1)C(=O)NC1=NN(c2ccccc2)C(=O)C1	.	.	?	.	.	.	/	/	.
Oc1ccc(N=Cc2ccc(-c3cccs3)s2)cc1	?	.	6.3µM	?	?	.	.	50µM	/
Cc1ccc2nc(Nc3cccc(C(F)(F)F)c3)c3nnnn3c2c1	/	.	/	.	.	.	/	/	/
COc1ccc(-c2csc(N3CCN(c4cc(C)nc5ccccc45)CC3)n2)cc1OC	?	.	14µM	.	.	.	.	?	.
COc1cc(/C=N/Nc2nc(N3CCCCC3)nc(N3CCCCC3)n2)ccc1OC(=O)c1ccco1	.	/	.	.	/	/	/	/	/
CO[C@@H]1COC(=O)[C@@H](C)COC(=O)[C@@H](C)NC(=O)C/C=C\[C@@H]1C	.[12.4 µM]	/	.[11.5 µM]	.[12.4 µM]	/	/	/	/	/
N#Cc1c(-c2ccc(F)c(Br)c2)no[n+]1[O-]	.	/	/	/	/	/	/	/	/
COc1ccccc1/C=C/c1ccnc2ccccc12	/	/	/	/	.	/	/	/	/
CCc1nnc(NS(=O)(=O)c2ccc(NC(=S)NC(=O)/C=C/c3ccccc3)cc2)s1	?	.	?	.	.	.	/	/	?
O=[N+]([O-])c1ccc(-c2c(O)c3ccccc3c3nc4ccccc4nc23)cc1	.	.	25µM	.	.	.	.	?	/
O=C(N/N=C/c1cccc(NC(=O)c2ccc(Cl)cc2)c1)c1ccc(O)cc1	?	.	18µM	.	.	.	112µM	.	/

Screens deposited in PubChem by National Center for Advancing Translational Sciences (NCATS).
